Reference: PubChem BioAssay (Tox21)
“And” between values parts separate entries of the source, which are not always exact repeats. Identical values can stand only once. Inconclusive results are not listed. Where a call stands in place of a potency, no number is given. Values without a mark were called inactive. The source made the active and inactive calls. Unless noted, the call rests on the fitted dose curve.

target: Progesterone receptor (Homo sapiens) (UniProt P06401); test: qHTS assay to identify small molecule agonists of the progesterone receptor (PR) signaling pathway (AID 1346784); conditions: PR-UAS-bla HEK293T, beta-lactamase FRET ratio, 16 h; series mostly up to 92.4 µM; further: nearly all actives have a fitted effect of over 30% in size
In short: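 Cells (PR-UAS-bla HEK 293T, GripTite) were plated in assay medium containing 2% charcoal-stripped FBS and incubated 6 hr. Test compounds in DMSO were added for 16 hr at 37C. FRET substrate was then loaded for 2 hr at room temperature before fluorescence reading.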

Chain of Progesterone receptor (Homo sapiens) (P06401 whole entry, looked up): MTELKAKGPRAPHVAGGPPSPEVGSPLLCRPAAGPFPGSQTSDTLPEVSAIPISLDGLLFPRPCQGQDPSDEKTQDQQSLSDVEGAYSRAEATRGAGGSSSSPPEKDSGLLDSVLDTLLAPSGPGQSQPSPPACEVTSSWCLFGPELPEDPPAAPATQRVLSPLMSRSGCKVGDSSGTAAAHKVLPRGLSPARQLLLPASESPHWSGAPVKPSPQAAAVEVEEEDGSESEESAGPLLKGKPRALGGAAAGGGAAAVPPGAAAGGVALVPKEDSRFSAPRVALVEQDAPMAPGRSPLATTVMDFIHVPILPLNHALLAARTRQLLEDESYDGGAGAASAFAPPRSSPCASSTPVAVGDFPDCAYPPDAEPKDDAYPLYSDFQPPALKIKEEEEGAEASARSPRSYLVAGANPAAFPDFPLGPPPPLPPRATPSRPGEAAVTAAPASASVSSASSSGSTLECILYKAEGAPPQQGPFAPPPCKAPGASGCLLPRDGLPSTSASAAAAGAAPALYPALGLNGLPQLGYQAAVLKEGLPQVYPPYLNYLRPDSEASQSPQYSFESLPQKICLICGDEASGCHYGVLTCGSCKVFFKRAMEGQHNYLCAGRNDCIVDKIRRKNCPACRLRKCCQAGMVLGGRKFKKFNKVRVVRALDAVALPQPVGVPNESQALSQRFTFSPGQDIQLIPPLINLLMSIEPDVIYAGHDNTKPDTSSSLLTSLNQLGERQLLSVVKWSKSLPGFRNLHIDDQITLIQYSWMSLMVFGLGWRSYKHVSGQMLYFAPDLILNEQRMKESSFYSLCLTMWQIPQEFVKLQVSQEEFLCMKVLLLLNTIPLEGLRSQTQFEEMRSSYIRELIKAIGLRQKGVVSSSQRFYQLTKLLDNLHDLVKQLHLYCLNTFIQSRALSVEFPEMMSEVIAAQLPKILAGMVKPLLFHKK

| Structure (SMILES) | Potency | activation |
| --- | --- | --- |
| Cc1cccc(C)c1 | inactive |  |
| CNNCc1ccc(C(=O)NC(C)C)cc1 | inactive |  |
| CCCCCCCC(=O)OCC(COC(=O)CCCCCCC)OC(=O)CCCCCCC | inactive |  |
| CC1(C)S[C@@H]2[C@H](NC(=O)[C@H](N)c3ccccc3)C(=O)N2[C@H]1C(=O)O | inactive |  |
| C=CCc1ccc(O)c(OC)c1 | inactive |  |
| CN(C)C(=O)Nc1ccc(Cl)c(Cl)c1 | inactive |  |
| CN(N=O)C(=O)N[C@@H]1[C@@H](O)[C@H](O)[C@@H](CO)O[C@@H]1O | inactive |  |
| CCCCCCc1ccc(O)cc1O | inactive |  |
| CCCCOC(=O)c1ccc(O)cc1 | inactive |  |
| NC(CO)(CO)CO | inactive |  |
| CN(C)CCOC(c1ccccc1)c1ccccc1 | inactive |  |
| C/C=C/C=C/C(=O)O | inactive |  |
| COc1cccc(O)c1O | inactive |  |
| Cc1cc(=O)oc2cc(O)ccc12 | inactive |  |
| O=c1[nH]cnc2c1ncn2[C@H]1CC[C@@H](CO)O1 | inactive |  |
| O=c1[nH]cc(F)c(=O)[nH]1 | inactive |  |
| O=S1(=O)OC(c2ccc(O)cc2)(c2ccc(O)cc2)c2ccccc21 | inactive |  |
| NC1CCCCC1 | inactive |  |
| Nc1ccc2c(c1)CN1C(=O)c3ccccc3C1=N2 |  | -0.634% [at 19 µM] |
| O=C1NS(=O)(=O)c2ccccc21 | inactive |  |
| NS(=O)(=O)c1cc2c(cc1Cl)NCNS2(=O)=O | inactive |  |
| O=CC(=O)c1ccccc1 | inactive |  |
| C1CCC(C(CC2CCCCN2)C2CCCCC2)CC1 (stereo not given) | inactive |  |
| Cc1c(C(=O)O)c(O)cc2c1C(=O)c1c(O)c([C@@H]3O[C@H](CO)[C@@H](O)[C@H](O)[C@H]3O)c(O)c(O)c1C2=O | inactive |  |
| O=C1c2c(O)cccc2Cc2cccc(O)c21 | inactive |  |
| OC[C@H]1O[C@H](O[C@]2(CCl)O[C@H](CCl)[C@@H](O)[C@@H]2O)[C@H](O)[C@@H](O)[C@H]1Cl | inactive |  |
| CCOc1ccc(NC(C)=O)cc1 | inactive |  |
| COc1ccc(C(Cl)=C(c2ccc(OC)cc2)c2ccc(OC)cc2)cc1 | inactive |  |
| CC(C)NCC(O)c1ccc(O)c(O)c1 (stereo not given) | inactive |  |

target: Progesterone receptor (Homo sapiens) (UniProt P06401); test: qHTS assay to identify small molecule antagonists of the progesterone receptor (PR) signaling pathway (AID 1346795; active means well fitted inhibition curve with a large enough effect in the signal ratio in the repeat runs, not every such curve was filed as active; the % refers to the signal ratio; further: potency means the concentration at half of the fitted maximal effect); conditions: PR-UAS-bla HEK293T, beta-lactamase FRET ratio, 16 h; series mostly up to 92.4 µM
In short: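 Antagonist mode: compounds tested against 1 nM (final) promegestone stimulation in HEK293T cells expressing PR-UAS-bla reporter, 16 hr at 37C, 5% CO2; beta-lactamase activity detected via B/G FRET substrate after 2 hr at room temperature.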

| Structure (SMILES) | Potency | activity change, negative = inhibition |
| --- | --- | --- |
| Cc1cccc(C)c1 | inactive |  |
| CNNCc1ccc(C(=O)NC(C)C)cc1 | inactive |  |
| CCCCCCCC(=O)OCC(COC(=O)CCCCCCC)OC(=O)CCCCCCC | inactive |  |
| CC1(C)S[C@@H]2[C@H](NC(=O)[C@H](N)c3ccccc3)C(=O)N2[C@H]1C(=O)O | inactive |  |
| C=CCc1ccc(O)c(OC)c1 | inactive |  |
| CN(C)C(=O)Nc1ccc(Cl)c(Cl)c1 | inactive |  |
| CN(N=O)C(=O)N[C@@H]1[C@@H](O)[C@H](O)[C@@H](CO)O[C@@H]1O | inactive |  |
| CCCCCCc1ccc(O)cc1O | 27.4 µM (active) and 27.3 µM (active) and 23.7 µM (active) |  |
| CCCCOC(=O)c1ccc(O)cc1 | 27.6 µM (active) and 27.3 µM (active) and 26.6 µM (active) |  |
| NC(CO)(CO)CO | inactive |  |
| CN(C)CCOC(c1ccccc1)c1ccccc1 | inactive |  |
| C/C=C/C=C/C(=O)O | inactive |  |
| COc1cccc(O)c1O | inactive |  |
| Cc1cc(=O)oc2cc(O)ccc12 | inactive |  |
| O=c1[nH]cnc2c1ncn2[C@H]1CC[C@@H](CO)O1 | inactive |  |
| O=c1[nH]cc(F)c(=O)[nH]1 | inactive |  |
| O=S1(=O)OC(c2ccc(O)cc2)(c2ccc(O)cc2)c2ccccc21 | inactive |  |
| NC1CCCCC1 | inactive |  |
| Nc1ccc2c(c1)CN1C(=O)c3ccccc3C1=N2 |  | -14.5% [at 18.9 µM] |
| O=C1NS(=O)(=O)c2ccccc21 | inactive |  |
| NS(=O)(=O)c1cc2c(cc1Cl)NCNS2(=O)=O | inactive |  |
| O=CC(=O)c1ccccc1 | inactive |  |
| C1CCC(C(CC2CCCCN2)C2CCCCC2)CC1 (stereo not given) | 29.8 µM (active) |  |
| Cc1c(C(=O)O)c(O)cc2c1C(=O)c1c(O)c([C@@H]3O[C@H](CO)[C@@H](O)[C@H](O)[C@H]3O)c(O)c(O)c1C2=O | inactive |  |
| O=C1c2c(O)cccc2Cc2cccc(O)c21 | inactive |  |
| OC[C@H]1O[C@H](O[C@]2(CCl)O[C@H](CCl)[C@@H](O)[C@@H]2O)[C@H](O)[C@@H](O)[C@H]1Cl | inactive |  |
| CCOc1ccc(NC(C)=O)cc1 | inactive |  |
| COc1ccc(C(Cl)=C(c2ccc(OC)cc2)c2ccc(OC)cc2)cc1 | 6.82 µM (active) and 5.45 µM (active) and 4.22 µM (active) |  |
| CC(C)NCC(O)c1ccc(O)c(O)c1 (stereo not given) | inactive |  |

test system: not listed separately; test: qHTS assay to identify small molecule agonists of the progesterone receptor (PR) signaling pathway - cell viability counter screen (AID 1346799); conditions: PR-UAS-bla HEK293T viability, CellTiter-Glo luminescence, 16 h; series mostly up to 92.4 µM; further: nearly all actives have a fitted effect of over 45% in size; further: potency means the concentration at half of the fitted maximal effect
In short: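 Cells (PR-UAS-bla HEK293T) are plated at 3,000/well in 2% charcoal-stripped FBS medium, rested 6 hr, dosed and incubated 16 hr at 37C. CellTiter-Glo is then added and luminescence measured after 30 min at room temperature.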

| Structure (SMILES) | Potency | activity change, negative = cytotoxicity |
| --- | --- | --- |
| CC1(C)S[C@@H]2[C@H](NC(=O)[C@H](N)c3ccccc3)C(=O)N2[C@H]1C(=O)O | inactive |  |
| CN(C)C(=O)Nc1ccc(Cl)c(Cl)c1 | inactive |  |
| CN(C)CCOC(c1ccccc1)c1ccccc1 | inactive |  |
| Cc1cc(=O)oc2cc(O)ccc12 | inactive |  |
| O=c1[nH]cnc2c1ncn2[C@H]1CC[C@@H](CO)O1 | inactive |  |
| O=S1(=O)OC(c2ccc(O)cc2)(c2ccc(O)cc2)c2ccccc21 | inactive |  |
| NC1CCCCC1 | inactive |  |
| Nc1ccc2c(c1)CN1C(=O)c3ccccc3C1=N2 |  | -25.1% [at 19 µM] |
| O=C1NS(=O)(=O)c2ccccc21 | inactive |  |
| O=CC(=O)c1ccccc1 | inactive |  |
| C1CCC(C(CC2CCCCN2)C2CCCCC2)CC1 (stereo not given) | 23.7 µM (active) |  |
| O=C1c2c(O)cccc2Cc2cccc(O)c21 | inactive |  |
